The values that follow come from PubChem BioAssay (NCI).

The assay deals with MDA-MB-468 breast. The assay can be described thus: NCI-60 one-dose screen, 48 h (100 = growth as untreated, 0 = no growth, -100 = all killed). To be noted: 10 µM unless noted.

About 83,000 compounds went through this panel and 20% of them were active in at least one assay; those are over-represented in the sample as a whole.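 Assay: single dose, 48 h. Readout: percent growth (0 = no net growth; negative = cell death). Active: <10.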 Values without a mark were called inactive. Active and inactive are the calls of the source.

`CCN=Cc1c(O)c(O)c(C(C)C)c2cc(C)c(-c3c(C)cc4c(C(C)C)c(O)c(O)c(C=NCC)c4c3O)c(O)c12`: the growth was 55.7%.
The value for `O=C(COc1ccc(C2SCC(=O)N2c2ccccc2)cc1)c1ccccc1` (stereo not drawn) was 85.3%.
To `N#C/C(=C\c1ccc2c(c1)OCO2)n1nnc2ccccc21` belongs -1.9% (active); to `c1ccc2cc(-c3n(Cc4ccc5ccccc5n4)c4ccccc4[n+]3Cc3ccc4ccccc4n3)ccc2c1`, -36% (active).
Turning to `COc1cccc(C(=O)NNc2nc(Cl)nc(Cl)n2)c1`, the growth is 102%.
The value for `CCOC(=O)N1C/C(=C/c2ccc(OC)cc2)C(=O)/C(=C/c2ccc(OC)cc2)C1` was -28.9% (active).
As for `CCN(CC)CCOC(=O)Nc1c(C(C)C)cccc1C(C)C`, the growth was 97.3%.
The value for `COc1cc(CNC(=O)/C=C/C=C/c2ccc3c(c2)OCO3)ccc1OCc1cn(-c2ccc(Cl)c(Cl)c2)nn1` was -68.1% (active); that for `CO[C@@H](C)Cn1c(=O)n(C)c2cnc3ccc(-c4cncc(C(C)(C)O)c4)cc3c21` was -45.9% (active).
Regarding `O=[N+]([O-])c1ccc2c(c1)S(=O)c1cc([N+](=O)[O-])ccc1N2`, the growth is 94.8%.
On to `O=C(Nc1ccccc1O)c1ccc(NS(=O)(=O)c2cccc3cccnc23)cc1`, for which the growth is 49.8%.
The value for `C=C(C)[C@@H]1CC[C@]2(C(N)=O)CC[C@]3(C)[C@H](CC[C@@H]4[C@@]5(C)C/C(=C/c6ccco6)C(=O)C(C)(C)[C@@H]5CC[C@]43C)[C@@H]12` was 87.6%; that for `Cc1ncc(C(=O)Nc2ccc(CN3CCN(C)CC3)c(C(F)(F)F)c2)cc1C#Cc1cnc2cccnn12` was 7.08% (active).
To `CCOC(=O)c1ccc2nc(-c3c(C)nn(-c4ccccc4)c3N3CCOCC3)[nH]c2c1` belongs 105%.
To `COc1ccc(C(=O)c2sc3nc4c(cc3c2N)CCCC4)cc1OC` belongs -5.94% (active); to `CC1CN(S(=O)(=O)c2oc(-c3ccc(Cl)cc3)nc2C#N)CC(C)O1` (stereo not drawn), 70%.
For `CCOc1ccc(Nc2ccnc3cc(Cl)ccc23)cc1`, the growth is -1.66% (active).
The value for `FC(F)(F)C1=NNC(c2ccc3ccccc3c2)=NN1` was 108%; that for `CN1CCN(CC#CCOC(=O)CNC(=O)[C@]23CCC(C)(C)C[C@H]2C2=CC[C@@H]4[C@@]5(C)CC[C@H](O)C(C)(C)[C@@H]5CC[C@@]4(C)[C@]2(C)CC3)CC1` was 97.5%; that for `C[C@H]1[C@H]2[C@H]3CC[C@@H]4[C@@]5(C)CC[C@H](O)C(C)(C)[C@@H]5CC[C@@]4(C)[C@]3(C)CC[C@]23CO[C@]1(C)[C@@H](C(=O)/C=C\c1cccnc1)C3` was 20.5%.
The value for `O=C(Cn1cc(CN2C(=O)c3ccc([N+](=O)[O-])cc3C2=O)nn1)Nc1ccccc1Br` was 111%; that for `Fc1cc(C2=NNC(c3ccc[nH]3)C2)ccc1-n1ccc(C(F)(F)F)n1` (stereo not drawn) was 89.7%.
In the case of `CCn1cc(C(=O)O)c(=O)c2cc(F)c(N3CCNCC3)cc21`, the growth is 93.2%.
